Data published in PubChem BioAssay (NCI).
The panel holds about 83,000 compounds, 20% with a hit somewhere; the sample as a whole holds those more often.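 48-hour exposure, single concentration, 96-well plates; percent growth endpoint where 0 means no net growth. Active: below 10.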 Calls of active or inactive are those of the source.

What follows are compounds tested on HCT-116 colon (assay: NCI-60 one-dose screen, 48 h (100 = growth as untreated, 0 = no growth, -100 = all killed)). Details: 10 µM unless noted.
Description: Growth inhibition of the HCT-116 human tumor cell line is measured as a screen for anti-cancer activity. Cells are grown in 96 well plates and exposed to the test compound for 48 hours. Compounds are tested at a single concentration, which is 10^-5 M for most compounds. The reported endpoint is percent growth (GI% or GIPRCNT), where numbers from 0 - 100% represent growth inhibition, and numbers from -100% - 0 represent cell death. For example, a value of 40 represents 60% growth inhibition. A value of 0 means no net growth occurred over the course of the experiment. A value of -40 indicates 40% of cells at the beginning of the experiment died by the end of the experiment. A value of -100 means all cells are dead at the end of the experiment.
NCI-60 Human Tumor Cell Lines Screen was performed using the standard one-dose NCI protocol, which is described in more detail at https://dtp.cancer.gov/discovery_development/nci-60/default.htm.
Compounds with GIPRCNT values below 10 were considered active. Activity score was based on GIPRCNT using the following formula: […]
Score is 0 for GIPRCNT values of 100 or above, 50 for GIPRCNT values of 0, and 100 for GIPRCNT values of -100.

Row | Structure (SMILES) | growth
1 | CN1C2CCC1/C(=C\c1ccc(Cl)cc1)C(=O)/C2=C/c1ccc(Cl)cc1 | 17.4% (inactive)
2 | Cc1ccc(Nc2cccc3ccccc23)cc1 | 80.7% (inactive)
3 | C/C(=N\Nc1ccc([N+](=O)[O-])cn1)c1ccc(N)cc1 | 97.8% (inactive)
4 | CC(C)CC(=O)C(CCc1ccccn1)C(C)C (stereo not given) | 105% (inactive)
5 | CCc1onc(-c2ccc(OC)cc2)c1-c1ccccc1OCCN(CC)CC | 70.9% (inactive)
6 | C/C(=N\NC(=O)CSc1nc2ccccc2c(=O)n1CCc1ccc(S(N)(=O)=O)cc1)c1ccc(Br)cc1 | 41.2% (inactive)
7 | CC(C)=CC[C@@H]1CC2(CC=C(C)C)C(=O)C(OC3(C(=O)c4ccccc4)C(=O)C4(CC=C(C)C)C[C@@H](CC=C(C)C)C(C)(C)C(CC=C(C)C)(C4=O)C3=O)(C(=O)c3ccccc3)C(=O)C(CC=C(C)C)(C2=O)C1(C)C (stereo not given in full) | -33.4% (active)
8 | CC1=C(O)C(=O)CC1 | 105% (inactive)
9 | C=C(c1ccc(C(=O)NCCCn2ccnc2)cc1)c1cc2c(cc1C)C(C)(C)CCC2(C)C | -59% (active)
10 | CN1C(=O)C(C(=O)/C=C/c2ccccc2C(=O)O)C(=O)N(C)C1=O | 97.3% (inactive)
11 | CN1C(=O)N(C)C2C1NN=c1s/c(=C\c3ccsc3)c(=O)n12 (stereo not given) | 18.5% (inactive)
12 | Cc1ccc(C)c2c1SC1=NNC(Oc3ccc(Cl)cc3)=C(C#N)C(=N)N12 | 108% (inactive)
13 | COc1ccc(/C=C/c2nc(NCCCN(C)C)c3ccccc3n2)cc1 | 38% (inactive)
14 | CCOC(=O)c1ccc2c(c1)nc(-c1ccc(Cl)cc1)n2-c1cc(C(C)(C)C)[nH]n1 | 8.57% (active)
15 | C#Cc1cccc(Nc2nc3cc([N+](=O)[O-])ccc3nc2Nc2ccc(O)cc2)c1 | -11.9% (active)
16 | CNC(=O)c1c(NC(=O)c2ccc(C(C)C)cc2)sc2c1CCC(=O)C2 | -31.2% (active)
17 | COc1cc(NC(=O)CSc2nc3ccc(Cl)cc3c(=O)n2-c2ccccc2)cc(OC)c1OC | 92.5% (inactive)
18 | CC(C)(C)c1ccc(OC(=O)Nc2ccccc2)cc1 | 97.4% (inactive)
19 | O=C(CSc1nc2c(n1Nc1ccccc1)-c1ccccc1SC2)Nc1nccs1 | 88.3% (inactive)
20 | CC(C)CC1NC(=O)C(CC(C)C)N(CO)C1=O (stereo not given) | 98.8% (inactive)

Row | Structure (SMILES) | growth
21 | CC(C)(C)c1nn(-c2ccccc2)c2c1C(=O)CSC(c1ccccc1Cl)N2 (stereo not given) | 16.2% (inactive)
22 | COc1ccc2nc3ccccc3c(NCc3ccc(C)cc3)c2c1 | 8.58% (active)
23 | CO[C@H](C(=O)[C@@H](O)[C@@H](C)O)[C@@H]1Cc2cc3cc(O[C@H]4C[C@@H](O[C@H]5C[C@@H](O)[C@H](O)C(C)O5)[C@H](O)C(C)O4)c(C)c(O)c3c(O)c2C(=O)[C@H]1O[C@H]1C[C@@H](O[C@H]2C[C@@H](O[C@H]3C[C@](C)(O)C(=O)C(C)O3)[C@@H](O)C(C)O2)[C@H](O)C(C)O1 (stereo not given in full) | 4.55% (active)
24 | COc1cc(OC)c(C(=O)/C=C/c2cccc(OC(C)=O)c2)cc1CC=C(C)C | 47.1% (inactive)
25 | Cc1ccc(NC(=O)c2cc(NCc3cc(O)ccc3O)ccc2O)cc1 | 97% (inactive)
26 | COC(=O)c1ccc2c(c1)nc(-c1ccc(Cl)cc1)n2-c1cc(C(C)(C)C)[nH]n1 | 28.5% (inactive)
27 | Cc1cc(C#Cc2ccc(C(C)(C)C)cc2)ccc1-n1c(/C=C/c2c(Cl)cccc2Cl)nc2ccccc2c1=O | 89.2% (inactive)
28 | COc1cccc(NC(=O)OC(C)C)c1 | 101% (inactive)
29 | Clc1ccc(C2=NN[C@H](c3cn(-c4ccccc4)nc3-c3ccccc3)C2)cc1 | 0.0078% (active)
30 | O=C1CCCN1C1CCN2CCCc3cccc1c32 (stereo not given) | 101% (inactive)
31 | COc1cnc2c(c1)C(=O)c1c-2n(CCCN2CCN(C)CC2)c(=O)c2cc(Cl)ccc12 | 32% (inactive)
32 | NC(CCC(=O)NC(CS)C(=O)NCC(=O)O)C(=O)O (stereo not given) | 114% (inactive)
33 | N#CCCn1cnc2c(N)ncnc21 | 99.1% (inactive)
34 | NS(=O)(=O)c1ccc(CCn2c(SCC(=O)N/N=C/c3ccccc3O)nc3ccccc3c2=O)cc1 | 16.9% (inactive)
35 | O=C(c1ccccc1)C(CCc1ccccn1)CCc1ccccn1 | 94% (inactive)
36 | COc1cnc2c(c1)C(=O)c1c-2n(CCCN2CCCC2)c(=O)c2cc(Cl)ccc12 | -92.8% (active)
37 | CCNC(=O)c1ccc2c(c1)nc(-c1ccc(Cl)cc1)n2-c1cc(C(C)(C)C)[nH]n1 | 15.3% (inactive)
38 | COc1cc(CN(c2ccc(C)cc2)C2OC(=O)c3ccccc32)cc(OC)c1OC (stereo not given) | 6.74% (active)
39 | OC(CCCCCCCCC(O)CN1CCc2ccccc2C1)CN1CCc2ccccc2C1 (stereo not given) | 98% (inactive)
40 | Cc1cc(-c2ccc(N=Nc3c(S(=O)(=O)O)cc4cc(S(=O)(=O)O)cc(O)c4c3O)c(C)c2)ccc1N=Nc1c(S(=O)(=O)O)cc2cc(S(=O)(=O)O)cc(O)c2c1O | 109% (inactive)
